Source: PubChem BioAssay AID1159580 (chemical genetic matrix, 2015)
Where “and” joins values, the source holds several entries; their conditions need not be identical. Equal entries are not always repeated. The campaign covered roughly 5,500 compounds. About 2,000 (36%) were called active. Roughly 18% stayed inconclusive and do not appear here. Cut-off read from the data, not from the text of the source: active = normalized growth mostly below about 0.91 (no sharp cut-off); inconclusive = no clear call, values can overlap the other calls; inactive = mostly above about 0.92. The list shows a part of the results.

Assay: chemical genetic growth profiling, strain panel (AID 1159580);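 note: tested at 20 µM; growth read once vehicle control cultures reached saturation at 30 °C; 1 = growth at the plate median or of vehicle wells; lower values mean less growth of the strain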
Details: growth OD

Measured: normalized growth

CN1C2CCC1CC(OC(c1ccccc1)c1ccccc1N)C2 (stereo unspecified)
inactive: S. cerevisiae deletion strains, locus YJR075W, strain HOC1, hits give low values 0.997 and 1.08 | S. cerevisiae deletion strains, locus YKL009W, strain mrt4, hits give low values 1.03 | S. cerevisiae deletion strains, locus YKL068W, hits give low values 1.01 | S. cerevisiae deletion strains, locus YKL085W, strain MDH1 (second series), hits give low values 1 | S. cerevisiae deletion strains, locus YKL085W, strain MDH1, hits give low values 1 | S. cerevisiae deletion strains, locus YKL160W, strain elf1, hits give low values 1 | S. cerevisiae deletion strains, locus YKL190W, strain CNB1, hits give low values 1 | S. cerevisiae deletion strains, locus YKR001C, strain vps1, hits give low values 1.02 | S. cerevisiae deletion strains, locus YKR026C, strain gcn3, hits give low values 0.99 | S. cerevisiae deletion strains, locus YKR091W, strain srl3, hits give low values 0.996 | S. cerevisiae deletion strains, locus YLL001W, strain dnm1, hits give low values 1.01 | S. cerevisiae deletion strains, locus YLL026W, hits give low values 0.982 | S. cerevisiae deletion strains, locus YLL041C, strain sdh2, hits give low values 1 | S. cerevisiae deletion strains, locus YLR027C, strain aat2, hits give low values 0.986 | S. cerevisiae deletion strains, locus YLR039C, strain RIC1, hits give low values 1.02 | S. cerevisiae deletion strains, locus YLR058C, strain SHM2, hits give low values 1 | S. cerevisiae deletion strains, locus YLR102C, strain apc9, hits give low values 1.01 | S. cerevisiae deletion strains, locus YLR113W, strain HOG1, hits give low values 1.05 | S. cerevisiae deletion strains, locus YLR221C, strain rsa3, hits give low values 0.998 | S. cerevisiae deletion strains, locus YLR258W, strain gsy2, hits give low values 1 | S. cerevisiae deletion strains, locus YLR262C, strain YPT6 (second series), hits give low values 1.03 | S. cerevisiae deletion strains, locus YLR262C, strain YPT6, hits give low values 1.02 | S. cerevisiae deletion strains, locus YLR268W, strain sec22, hits give low values 1.01 | S. cerevisiae deletion strains, locus YLR320W, strain mms22, hits give low values 0.994 | S. cerevisiae deletion strains, locus YLR330W, strain CHS5, hits give low values 1.01 | S. cerevisiae deletion strains, locus YLR342W, strain FKS1 (second series), hits give low values 1.02 | S. cerevisiae deletion strains, locus YLR342W, strain FKS1, hits give low values 0.994 | S. cerevisiae deletion strains, locus YLR357W, strain rsc2, hits give low values 0.979 | S. cerevisiae deletion strains, locus YLR370C, strain arc18, hits give low values 0.978 | S. cerevisiae deletion strains, locus YLR371W, strain rom2, hits give low values 1.01 | S. cerevisiae deletion strains, locus YLR384C, strain iki3, hits give low values 1 | S. cerevisiae deletion strains, locus YLR418C, strain cdc73, hits give low values 0.994 | S. cerevisiae deletion strains, locus YML016C, strain PPZ1, hits give low values 1 | S. cerevisiae deletion strains, locus YML032C, strain rad52, hits give low values 1.03 | S. cerevisiae deletion strains, locus YML120C, strain ndi1, hits give low values 0.988 | S. cerevisiae deletion strains, locus YML124C, strain tub3, hits give low values 1.02 | S. cerevisiae deletion strains, locus YMR058W, strain fet3, hits give low values 1 | S. cerevisiae deletion strains, locus YMR078C, strain ctf18, hits give low values 1.02 | S. cerevisiae deletion strains, locus YMR125W, strain sto1, hits give low values 0.992 | S. cerevisiae deletion strains, locus YMR129W, hits give low values 0.997 | S. cerevisiae deletion strains, locus YMR205C, strain PFK2, hits give low values 0.981 | S. cerevisiae deletion strains, locus YMR223W, strain ubp8, hits give low values 1.01 | S. cerevisiae deletion strains, locus YMR231W, strain pep5, hits give low values 0.999 | S. cerevisiae deletion strains, locus YMR263W, strain SAP30, hits give low values 0.999 and 1 | S. cerevisiae deletion strains, locus YMR307W, strain GAS1, hits give low values 1 | S. cerevisiae deletion strains, locus YNL067W, strain RPL9B, hits give low values 1.01 | S. cerevisiae deletion strains, locus YNL071W, strain lat1, hits give low values 1 | S. cerevisiae deletion strains, locus YNL128W, strain TEP1, hits give low values 0.993 | S. cerevisiae deletion strains, locus YNL153C, strain GIM3, hits give low values 1 | S. cerevisiae deletion strains, locus YNL175C, strain NOP13, hits give low values 1.01 | S. cerevisiae deletion strains, locus YNL183C, strain NPR1, hits give low values 0.92 | S. cerevisiae deletion strains, locus YNL197C, strain WHI3, hits give low values 1.02 | S. cerevisiae deletion strains, locus YNL209W, strain ssb2, hits give low values 1.01 | S. cerevisiae deletion strains, locus YNL224C, strain SQS1, hits give low values 1.03 | S. cerevisiae deletion strains, locus YNL233W, strain BNI4, hits give low values 1.01 | S. cerevisiae deletion strains, locus YNL248C, strain rpa49, hits give low values 0.995 | S. cerevisiae deletion strains, locus YNL250W, strain rad50, hits give low values 1.02 | S. cerevisiae deletion strains, locus YNL271C, strain bni1, hits give low values 1 | S. cerevisiae deletion strains, locus YNL298W, strain CLA4, hits give low values 1.01 | S. cerevisiae deletion strains, locus YNL307C, strain MCK1, hits give low values 1 | S. cerevisiae deletion strains, locus YNL322C, strain KRE1 (second series), hits give low values 1 | S. cerevisiae deletion strains, locus YNL322C, strain KRE1, hits give low values 0.996 | S. cerevisiae deletion strains, locus YNR049C, strain mso1, hits give low values 0.996 | S. cerevisiae deletion strains, locus YNR052C, strain pop2, hits give low values 1.01 | S. cerevisiae deletion strains, locus YOL006C, strain TOP1, hits give low values 0.986 | S. cerevisiae deletion strains, locus YOL012C, strain htz1 1.61 | S. cerevisiae deletion strains, locus YOL147C, strain pex11, hits give low values 1.02 | S. cerevisiae deletion strains, locus YOR001W, strain rrp6, hits give low values 1.01 | S. cerevisiae deletion strains, locus YOR061W, strain CKA2, hits give low values 1.01 | S. cerevisiae deletion strains, locus YOR069W, strain VPS5, hits give low values 1 | S. cerevisiae deletion strains, locus YOR070C, strain gyp1, hits give low values 1.01 | S. cerevisiae deletion strains, locus YOR080W, strain dia2, hits give low values 0.985 | S. cerevisiae deletion strains, locus YOR083W, strain WHI5 (second series), hits give low values 1.02 | S. cerevisiae deletion strains, locus YOR083W, strain WHI5, hits give low values 1 | S. cerevisiae deletion strains, locus YOR106W, strain vam3, hits give low values 1.01 | S. cerevisiae deletion strains, locus YOR136W, strain idh2, hits give low values 1.03 | S. cerevisiae deletion strains, locus YOR144C, strain elg1, hits give low values 1.01 | S. cerevisiae deletion strains, locus YOR184W, strain ser1, hits give low values 1.04 | S. cerevisiae deletion strains, locus YOR231W, strain MKK1, hits give low values 0.977 | S. cerevisiae deletion strains, locus YOR265W, strain rbl2, hits give low values 1.01 | S. cerevisiae deletion strains, locus YOR270C, strain vph1, hits give low values 1.03 | S. cerevisiae deletion strains, locus YOR290C, strain snf2, hits give low values 1.01 | S. cerevisiae deletion strains, locus YOR316C, strain cot1, hits give low values 1.02 | S. cerevisiae deletion strains, locus YPL051W, strain arl3, hits give low values 0.989 | S. cerevisiae deletion strains, locus YPL055C, strain LGE1, hits give low values 1.01 | S. cerevisiae deletion strains, locus YPL078C, strain atp4, hits give low values 1.01 | S. cerevisiae deletion strains, locus YPL106C, strain sse1, hits give low values 0.957 | S. cerevisiae deletion strains, locus YPL240C, strain hsp82, hits give low values 1.02 | S. cerevisiae deletion strains, locus YPL241C, strain CIN2, hits give low values 0.998 and 1 | S. cerevisiae deletion strains, locus YPL256C, strain CLN2, hits give low values 0.986 | S. cerevisiae deletion strains, locus YPR119W, strain clb2, hits give low values 0.999 | S. cerevisiae deletion strains, locus YPR141C, strain kar3, hits give low values 1.02 | S. cerevisiae deletion strains, locus YPR163C, strain tif3, hits give low values 1.03 | S. cerevisiae deletion strains, locus YPR167C, strain met16, hits give low values 1.02 | S. cerevisiae deletion strains, strain wtn01, hits give low values 1.02 | S. cerevisiae strains, strain wild type, hits give low values 0.984
